{"source": "PubChem BioAssay AID485313", "about": "(National Center for Advancing Translational Sciences (NCATS), 2010)", "note": "Hit rate of the full screen: of about 320,000 compounds, about 7,600 (2.4%) were called active. Where a call stands in place of a potency, no number is given. Roughly 3% stayed inconclusive and do not appear here. The sample holds actives, similar compounds and a random draw of the others, so the mix is not that of the screen. Calls come from the whole dose curve; as a rule, active = well fitted activation curve with a large enough effect; inconclusive = small, poorly fitted or top-dose-only effect; inactive = no such curve, though single readings can be large or run the other way. Potency is the fitted concentration of half-maximal effect."}
{"test": "qHTS Assay for NPC1 Promoter Activators; note: nearly all actives have a fitted effect of over 60% in size;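 for activation: reporter is driven by a mutant NPC1 promoter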", "settings": "Huh7 NPC1 promoter luciferase reporter, 24 h; series mostly up to 9.22 µM", "procedure,_shortened": "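Stably transfected Huh7 (NPC1 promoter→luciferase), 1500 cells/well in Opti-MEM + 10% FBS, 2 h settle, then compound 24 h at 37 °C. Luminescence after 10 min with Amplite reagent.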"}
{"smiles": "CN(C)CCCN(C(=O)c1ccc(S(=O)(=O)N2CCCCCC2)cc1)c1nc2ccc(Br)cc2s1", "Potency": "inactive"}
{"smiles": "CCCNC(=O)CCc1c(C)nc2c(c(C)nn2-c2ccc(C)cc2)c1C", "Potency": "inactive"}
{"smiles": "CC(C)Sc1ncnc2c1cnn2-c1ccccc1", "Potency": "3.55 µM (active)"}
{"smiles": "O=C(Nc1ccc(Cl)cc1)c1ccsn1", "Potency": "3.16 µM (active)"}
{"smiles": "O=C(CNS(=O)(=O)c1ccc2ccccc2c1)Nc1ccc(F)c(F)c1F", "Potency": "inactive"}
{"smiles": "CC(C)Oc1ccc(C(=O)NCC(=O)Nc2ccc3c(c2)CCC3)cc1", "Potency": "inactive"}
{"smiles": "Cc1ccccc1NC(=O)Cc1nc(COC(=O)c2ccc(C(F)(F)F)cc2)cs1", "Potency": "inactive"}
{"smiles": "CCC1CCC2(CC1)NC(=O)N(CC(=O)Nc1ccc(OC)cc1)C2=O", "note": "(configuration not stated)", "Potency": "inactive"}
{"smiles": "CC1CC(=O)Nc2ccccc2N1C(=O)COc1ccc2cc(Br)ccc2c1", "note": "(configuration not stated)", "Potency": "inactive"}
{"smiles": "Nc1c(C(=O)OCC(=O)Nc2ccc(OC(F)F)cc2)[nH]c(=O)[nH]c1=O", "Potency": "inactive"}
{"smiles": "COc1cccc2cc(C(N)=O)/c(=N\\NC(=O)c3ccccc3)oc12", "Potency": "2.82 µM (active)"}
{"smiles": "O=C(Nc1ccccc1)c1nnsc1S(=O)(=O)c1ccc(Cl)cc1", "Potency": "inactive"}
{"smiles": "O=C(Nc1ccon1)c1cccc(Cl)c1", "Potency": "inactive"}
{"smiles": "COc1ccc([C@H]2CC(=O)C=C(c3ccc(CO)cc3)C2)cc1", "Potency": "inactive"}
{"smiles": "O=C(Nc1cccc(F)c1)NC1CCCCCCC1", "Potency": "2.51 µM (active)"}
{"smiles": "O=C(Nc1nc2ccc([N+](=O)[O-])cc2s1)c1ccncc1", "Potency": "1.41 µM (active)"}
{"smiles": "O=C(NCCc1cccc(F)c1)C1CCCN(c2nc3ccccc3s2)C1", "note": "(configuration not stated)", "Potency": "inactive"}
{"smiles": "COc1ccccc1N1CCN(/N=C/c2ccc(O)cc2O)CC1", "Potency": "2.82 µM (active)"}
{"smiles": "COc1cccc(C(=O)OCC(=O)c2[nH]c(C)c(C(C)=O)c2C)c1", "Potency": "inactive"}
{"smiles": "CC(C)[C@@H](C(=O)O)N(Cc1cccc(CN([C@H](C(=O)O)C(C)C)S(C)(=O)=O)c1)S(C)(=O)=O", "Potency": "inactive"}
{"smiles": "CC(=O)c1sc(NC(=O)CCCOc2ccccc2C)nc1C", "Potency": "inactive"}
{"smiles": "CN(C(=O)COC(=O)c1cc(=O)[nH]c2ccccc12)C1CCCCC1", "Potency": "inactive"}
{"smiles": "O=C(CSc1nnc(N2CCOCC2)n1-c1cccc(F)c1)N1CCN(c2ccccn2)CC1", "Potency": "inactive"}
{"smiles": "CC(C)Cc1nnc(NC(=O)CCNC(=O)c2ccccc2Cl)s1", "Potency": "inactive"}
{"smiles": "CC(C)CNS(=O)(=O)c1ccc(C(=O)Nc2ccc3c(c2)OCO3)cc1", "Potency": "inactive"}
{"smiles": "Cc1ccc(NC(=O)O/N=C/c2cccc([N+](=O)[O-])c2)cc1", "Potency": "inactive"}
{"smiles": "CCOC(=O)CC1(NC(=O)c2cc(COc3cncc(Cl)c3)on2)CCCCC1", "Potency": "inactive"}
{"smiles": "Cc1cc([N+](=O)[O-])ccc1NC(=O)C1CCCO1", "note": "(configuration not stated)", "Potency": "inactive"}
{"smiles": "COCCN1C(=O)C(=O)/C(=C(/O)c2ccc(S(=O)(=O)N3CCCCC3)cc2)C1c1ccc(OC)c(OC)c1", "note": "(configuration not stated)", "Potency": "inactive"}
{"smiles": "CCN(c1ccccc1)S(=O)(=O)c1cccc(C(=O)NCc2ccccc2CN2CCOCC2)c1", "Potency": "inactive"}
{"smiles": "COc1ccc(C2COC(=O)C2=N)c(NC(=O)c2ccccc2)c1", "note": "(configuration not stated)", "Potency": "inactive"}
{"smiles": "NS(=O)(=O)c1ccc(CCNC(=O)COC(=O)COc2cccc(C(F)(F)F)c2)cc1", "Potency": "inactive"}
{"smiles": "CC(NC(=O)COC(=O)c1ccc2c(c1)OCO2)c1ccccc1", "note": "(configuration not stated)", "Potency": "inactive"}
{"smiles": "Cn1ccsc1=NC(=O)c1cc(S(=O)(=O)N2CCOCC2)ccc1Cl", "Potency": "inactive"}
{"smiles": "CC(C)CNC(=O)C(=O)NCc1ccccc1", "Potency": "inactive"}
{"smiles": "Brc1ccc(-c2noc(-c3ccccc3)n2)o1", "Potency": "2.24 µM (active)"}
{"smiles": "O=C(CN1C(=O)NC2(CCOc3ccccc32)C1=O)NCc1ccc(F)cc1", "note": "(configuration not stated)", "Potency": "inactive"}
{"smiles": "COc1ccc2c(c1OC)C(=O)N(c1ncn[nH]1)C2", "Potency": "inactive"}
{"smiles": "Cc1ccc(F)cc1S(=O)(=O)Nc1cccc(C(=O)N2CCCC(C(N)=O)C2)c1", "note": "(configuration not stated)", "Potency": "inactive"}
{"smiles": "N#CCCN(C(=O)COC(=O)C1CCN(c2ccc(C(F)(F)F)cn2)CC1)c1ccc(F)cc1", "Potency": "inactive"}
{"smiles": "Clc1ccc(-c2ncc3ccccn23)c(Cl)c1", "Potency": "inactive"}
{"smiles": "Cc1ccc(-c2noc(CN3CCN(Cc4ccccc4)CC3)n2)cc1", "Potency": "inactive"}
{"smiles": "O=C(O)C1CCN(C(=O)OCc2ccccc2)CC1", "Potency": "2 µM (active)"}
{"smiles": "CCOc1ccc(NC(=O)CN(C)C(=O)Cc2sc(C)nc2-c2ccc(F)cc2)cc1OCC", "Potency": "inactive"}
{"smiles": "N#C/C(=C(/O)COC(=O)COc1ccc(Cl)cc1)c1nc2ccccc2[nH]1", "Potency": "inactive"}
{"smiles": "COc1cc2c(cc1OC)/C(=C/C(=O)c1ccc(NC(C)=O)cc1)NCC2", "Potency": "inactive"}
{"smiles": "O=C(NC1=NCCS1)[C@H](Cc1ccccc1)N1C(=O)c2ccccc2C1=O", "Potency": "inactive"}
{"smiles": "CCOc1ccc(OCc2cccc(C(=O)N(CC)CC)c2)cc1", "Potency": "0.251 µM (active)"}
{"smiles": "NC(=O)CSc1nnc(NC(=O)c2ccc(Br)o2)s1", "Potency": "inactive"}
{"smiles": "N#Cc1ccc(OCC(=O)NC(=O)NC2CCS(=O)(=O)C2)cc1", "note": "(configuration not stated)", "Potency": "inactive"}
{"smiles": "COc1ccc(C(CC(=O)c2ccccc2)S(=O)(=O)c2ccccc2)cc1", "note": "(configuration not stated)", "Potency": "3.55 µM (active)"}
{"smiles": "Cc1nc(C)c(C(=O)Nc2ccc(C)c(F)c2)o1", "Potency": "inactive"}
{"smiles": "O=C(Nc1ccccc1Cl)O/N=C(/c1ccccc1)c1ccccn1", "Potency": "inactive"}
{"smiles": "CC1(C)NC(=O)N(CC(=O)N2CCN(S(=O)(=O)c3ccccc3F)CC2)C1=O", "Potency": "inactive"}
{"smiles": "Cc1ccc(S(=O)(=O)N(Cc2ccc(Cl)cc2)c2ccccc2C(=O)NCc2cccnc2)cc1", "Potency": "inactive"}
{"smiles": "O=C1N/C(=N\\N=C\\c2ccco2)SC1Cc1ccc(F)cc1", "note": "(configuration not stated)", "Potency": "inactive"}
{"smiles": "COC(=O)c1ccc(C)c(NC(=O)C2CC(=O)N(C3CCCC(C)C3C)C2)c1", "note": "(configuration not stated)", "Potency": "inactive"}
{"smiles": "Cc1cccc(-c2nc(Nc3ccc(O)cc3)c3ccccc3n2)c1", "Potency": "inactive"}
{"smiles": "CCOc1ccc(C(C)NC(=O)CN2C(=O)NC3(CCCCC3)C2=O)cc1OCC", "note": "(configuration not stated)", "Potency": "inactive"}
{"smiles": "CCOc1ccc2nc(C(=O)N3CCCC(C)C3)sc2c1", "note": "(configuration not stated)", "Potency": "2 µM (active)"}
{"smiles": "COc1ccc(Cl)cc1NC(=O)CN(C)C(=O)c1ccc2n[nH]nc2c1", "Potency": "inactive"}
{"smiles": "O=C(NCc1cccnc1)c1nc(-c2cccs2)no1", "Potency": "inactive"}
{"smiles": "CC(NC(=O)Nc1cccc([N+](=O)[O-])c1)c1ccc2c(c1)OCO2", "note": "(configuration not stated)", "Potency": "inactive"}
{"smiles": "COc1ccc(S(=O)(=O)N2CCOCC2)cc1NC(=O)Cc1coc2cc(C)ccc12", "Potency": "inactive"}
{"smiles": "CS(=O)(=O)c1ccc2nc(NC(=O)c3ccc(Cl)nc3)sc2c1", "Potency": "inactive"}
{"smiles": "CCCCn1nc(C(=O)Nc2cccc(C(=O)NC3CC3)c2)c2ccccc2c1=O", "Potency": "inactive"}
{"smiles": "CC(C(=O)NC1CCCC1)N1CCN(S(=O)(=O)c2ccccc2Cl)CC1", "note": "(configuration not stated)", "Potency": "inactive"}
